ID4 binder: ID4 (human) binding; calls only; AID 624137; hit rate 1.2% among 31,000; small molecule microarray, Flag-ID4 binding, fluorescence F/B; call rule not given here;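 also: a binder raises fluorescence above local background on the spot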
Target sequence (P47928 whole entry, looked up): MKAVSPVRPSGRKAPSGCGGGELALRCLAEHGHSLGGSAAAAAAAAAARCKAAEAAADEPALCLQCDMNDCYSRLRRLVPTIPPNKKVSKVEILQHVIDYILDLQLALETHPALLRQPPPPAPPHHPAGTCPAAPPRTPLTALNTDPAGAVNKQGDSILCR
mut p53 react: mutant p53 pathway reactivation. activation, % at 9.98 µM. SW480 PUMA-promoter luciferase. hit rate 1.5% among 28,000; in the data active = activation above about 52%
Of the large screens only hits and unclear results are named; the others gave an inactive call. A selection: hits, their analogues and other compounds. The true share with any hit is near 2.3%.

COc1ccc(C(=O)Nc2sc3c(c2C(=O)NC2CCS(=O)(=O)C2)CCCC3)cc1OC (stereo unspecified)	none
O=C(COc1cc(Cl)c(Cl)cc1Cl)Nc1cccnc1	mut p53 react 116.8
C[C@@H]1CN([C@H](C)CO)S(=O)(=O)c2ccc(C3=CCCC3)cc2O[C@H]1CN(C)C(=O)c1cccnc1	none (no result: ID4 binder)
Cc1cccc(NC(=O)CSc2nc(-c3ccccc3)c(-c3ccccc3)[nH]2)c1C	none
O=C(CC(=O)c1ccccc1)c1ccccc1	mut p53 react 96.6
C[C@H](CO)N1C[C@H](C)[C@H](CN(C)Cc2ccccc2)Oc2cc(/C=C/c3ccccc3)ccc2S1(=O)=O	none
Cc1ccc(NC(=O)CCCC(=O)Nc2ccc(C)c(C)c2)cc1C	none
COC(=O)Nc1sc(C)c(C)c1C(=O)NCc1cccnc1	none
CC(Oc1ccc(Cl)cc1Cl)/C(N)=N/O (stereo unspecified)	none
COCCSc1nnc(NC(=O)c2sc3ccccc3c2Cl)s1	mut p53 react 67.0
CO[C@@H]1CN(C)C(=O)c2cc(NC(=O)NC3CCCCC3)ccc2OC[C@@H](C)N(C)C[C@H]1C	none (no result: mut p53 react)
O=C1c2ccccc2S(=O)(=O)N1CC(O)Cn1ccc2ccccc21 (stereo unspecified)	ID4 binder active
COc1ccccc1-c1ccc2c(c1)O[C@H](CN(C)Cc1ccc3c(c1)OCO3)[C@H](C)CN([C@@H](C)CO)S2(=O)=O	none
C[C@H](CO)N1C[C@H](C)[C@H](CN(C)S(=O)(=O)c2ccccc2)Oc2ncc(C#Cc3ccc(C(F)(F)F)cc3)cc2C1=O	none
C[C@@H]1CN([C@@H](C)CO)S(=O)(=O)c2ccc(-c3cccc(C(=O)N(C)C)c3)cc2O[C@H]1CN(C)C(=O)Nc1ccc(F)cc1	none (no result: ID4 binder)
CNC(=O)CN(c1cccc(Cl)c1Cl)S(=O)(=O)c1ccc(C)cc1	none
COc1ccc(NC(=O)N(C)C[C@H]2Oc3cc(-c4ccc(C)cc4)ccc3S(=O)(=O)N([C@@H](C)CO)C[C@H]2C)cc1	none
N#CC(C(=O)NCc1ccco1)c1ccccc1 (stereo unspecified)	none
Cc1[nH]c2ccccc2c1C(=O)CSc1nnc(N)s1	none
COC(=O)c1ccc(OCC(O)Cn2c(C)nc3ccccc32)cc1 (stereo unspecified)	ID4 binder active
COc1ccc(C)cc1NC(=O)CN(c1ccc(Br)c(C)c1)S(C)(=O)=O	none
COc1ccc(NC(=O)COc2ccccc2Cl)c([N+](=O)[O-])c1	mut p53 react 84.3
Nc1nnc(SCC(=O)c2ccc3ccccc3c2)s1	mut p53 react 94.8
C[C@H](CO)N1C[C@H](C)[C@@H](CN(C)C(=O)Nc2ccccc2F)OCc2cnnn2CCCC1=O	ID4 binder active
Cn1c(SCC(=O)c2ccc([N+](=O)[O-])cc2)nnc1-c1cc2ccccc2cc1O	none
CC1CCc2c(sc3nc(SC(C)C(=O)Nc4ccccc4)nc(N)c23)C1 (stereo unspecified)	mut p53 react 118
C[C@@H]1CN([C@H](C)CO)C(=O)CCCn2cc(nn2)CO[C@H]1CN(C)C(=O)c1ccc(N2CCN(C)CC2)cc1	none
COc1ccc(NC(=O)COc2c(Cl)c(C)c(Cl)c(C)c2Cl)c([N+](=O)[O-])c1	none
CC(C)(C)c1ccc(OCC(=O)Nc2cccnc2)c(Br)c1	mut p53 react 69.5
O=C(CSc1ncnc2scc(-c3ccc(Br)cc3)c12)Nc1ccccc1	none
C[C@@H]1CN([C@@H](C)CO)C(=O)CCCn2nncc2CO[C@H]1CN(C)CC1CCCCC1	ID4 binder active (no result: mut p53 react)
Cn1c(=O)[nH]c(=O)c2c1ncn2CCNCc1ccco1	ID4 binder active
COc1cccc(C(=O)Nc2ccc(NC(=O)C3CCCCC3C(=O)O)cc2)c1 (stereo unspecified)	ID4 binder active
CCCNC(=O)N[C@H]1CC[C@H](CC(=O)NC2CCC2)O[C@@H]1CO	none (no result: mut p53 react)
CCC(=O)N[C@@H]1C=C[C@H](CC(=O)NCc2cc(F)cc(F)c2)O[C@H]1CO	none (no result: mut p53 react)
COC(=O)c1ccc(C2C(Oc3ccc(OC)cc3)C(=O)N2Cc2ccc(F)cc2)cc1 (stereo unspecified)	none
CC(C)(C)c1ccc(OCC(=O)Nc2ccccc2C(N)=O)c(Br)c1	mut p53 react 85.2
C[C@@H]1CN([C@H](C)CO)C(=O)c2cc(NC(=O)CCC(F)(F)F)ccc2O[C@H]1CN(C)C(=O)Nc1ccccc1	none
COc1ccc(OC)c(NC(=O)c2ccc(Cl)c(S(=O)(=O)Nc3ccc(C)cc3)c2)c1	none
CC(C(=O)N1CCN(C)CC1)N(c1ccc(Oc2ccccc2)cc1)S(C)(=O)=O (stereo unspecified)	none
CC(O)c1cc(-c2ccc(Cl)cc2Cl)no1 (stereo unspecified)	mut p53 react 113
O=C(Cn1cnc2ccccc2c1=O)NCc1ccco1	none
COC(=O)c1ccccc1NC(=O)COc1ccccc1F	none
Cc1ccccc1-c1ccc2c(c1)O[C@H](CN(C)C)[C@H](C)CN([C@H](C)CO)S2(=O)=O	none
CCc1cccc(C)c1NC(=O)CSc1nc2sc3c(c2c(=O)n1C)CCC(C)C3 (stereo unspecified)	none
C[C@@H]1CN([C@H](C)CO)S(=O)(=O)c2ccc(C#CC3CCCCC3)cc2O[C@@H]1CN(C)C	none
CC(C)OC(=O)c1cn(Cc2c(F)cccc2F)c2sc(-c3ccc(NC(=O)C(C)C)cc3)c(CN(C)Cc3ccccc3)c2c1=O	ID4 binder active
CS(=O)(=O)N(CC(=O)NC1CCCCC1)c1ccc(Cl)cc1Cl	none
Cc1ccc(S(=O)(=O)Nc2cc(S(=O)(=O)c3ccc(C)cc3)c(O)c3ccccc23)cc1	none
Nc1ncnc(NCCN2CCOCC2)c1[N+](=O)[O-]	none
COc1ccc(NC(=O)C(Cc2ccccc2)N2C(=O)c3ccccc3C2=O)cc1 (stereo unspecified)	none
COc1ccc(-c2cnc3c(c2)C(=O)N([C@H](C)CO)C[C@H](C)[C@H](CN(C)Cc2ccc(F)cc2)O3)cc1	none
O=C(COc1cccc(-c2cnc3ccccc3n2)c1)c1ccccc1	none
O=C(O)C(Cc1ccccc1)N1C(=O)c2ccccc2C1=O (stereo unspecified)	mut p53 react 65
COc1ccc(S(=O)(=O)NCCc2c[nH]c3ccccc23)c2ccccc12	none
Cc1cc(C)n(CC(O)Cn2ccc3ccccc32)n1 (stereo unspecified)	ID4 binder active
COc1ccccc1Nc1nc(N)nc(CSc2ncccn2)n1	mut p53 react 85.7
C[C@@H]1CN([C@@H](C)CO)S(=O)(=O)c2ccc(/C=C/c3ccccc3)cc2O[C@H]1CN(C)Cc1ccc(C(=O)O)cc1	ID4 binder active
COc1ccc(OC)c(NC(=O)c2ccc(C)c(S(=O)(=O)Nc3ccc(C)cc3)c2)c1	ID4 binder active
C[C@@H]1CN([C@H](C)CO)S(=O)(=O)c2ccc(-c3ccc(C(=O)N(C)C)cc3)cc2O[C@@H]1CN(C)Cc1ccc2c(c1)OCO2	ID4 binder active
COC(=O)c1cc(OC)c(OC)cc1NC(=O)COc1ccc(C(C)(C)C)cc1Br	none
CNC[C@@H]1Oc2ccc(NC(=O)CCN3CCOCC3)cc2CC(=O)N([C@H](C)CO)C[C@@H]1C	none
C[C@H]1CN([C@@H](C)CO)C(=O)CCCn2nncc2CO[C@H]1CN(C)CC1CCCCC1	none (no result: mut p53 react)
COc1ccc(-c2ccc3c(c2)O[C@@H](CN(C)C(=O)Nc2ccccc2F)[C@@H](C)CN([C@H](C)CO)S3(=O)=O)cc1	none (no result: ID4 binder)
CC(C)C(NS(=O)(=O)c1c(Cl)cccc1Cl)C(=O)O (stereo unspecified)	none
O=C(O)CCNC(=O)c1ccccc1	none (no result: mut p53 react)
OCc1nc2ccccc2n1CC(O)Cn1ccc2ccccc21 (stereo unspecified)	none
O=S(=O)(Nc1ncccn1)c1ccc(NC(=S)N2CCN(c3ncccn3)CC2)cc1	none
O=C(NCc1nc2ccccc2[nH]1)C1=C[C@H](C2CC2)C[C@H](OCc2ccc(CO)cc2)O1	ID4 binder active (no result: mut p53 react)
COc1ccc(NC(=O)Nc2ccc3c(c2)C(=O)N([C@@H](C)CO)C[C@@H](C)[C@H](CN(C)S(=O)(=O)c2ccc(OC)cc2)O3)cc1	none
COc1ccccc1CNC(=O)c1ccc(Cl)c(S(=O)(=O)N2CCOCC2)c1	none

Compound activity: PubChem, Broad Institute
